As a reminder, the AC50 is the midpoint of the concentration-response curve, whichever way the signal moves.

Results on twelve compounds are retold here after PubChem BioAssay (EPA / NIEHS).

Where “and” joins values, the source holds several entries; their conditions need not be identical. Identical values can stand only once. The source holds several records for some structures; these can differ, active in one and inactive in another. Calls of active or inactive are those of the source. The calls were made as follows: active = hit-call score of the fitted dose curve at least 0.9, where 1 is the maximum; inactive = score below 0.9.

The nature of one test: CCTE_Shafer_MEA_acute_interburst_interval_mean: CCTE's Neural Acute Assay for Mean Interburst Interval, Shafer Lab (AID 2284016).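 Also: percent change of mean interburst interval versus each well's own pre-dose baseline; curves fitted for decrease in interburst interval relative to DMSO.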 The procedure, abridged:
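MEA recording of spontaneous network bursting in primary rat cortical cultures; mean interburst interval was compared before and after a 40-min compound exposure (0.03-40 uM) and expressed as percent change, relative to DMSO.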
Turning to `CCCN(CCC)c1c([N+](=O)[O-])cc(C(F)(F)F)cc1[N+](=O)[O-]`, the AC50 is 4.23 µM (active).

Take `CCC(C)(C)C(=O)OC1=C(c2ccc(Cl)cc2Cl)C(=O)OC12CCCCC2`: the outcome was inactive.

Turning to `Oc1ccc(Cl)cc1Cc1ccccc1`, the result was inactive.

As to `O=[N+]([O-])/N=C1\NCCN1Cc1ccc(Cl)nc1`, the outcome was inactive.

Turning to `N#Cc1c(Cl)c(Cl)c(Cl)c(C#N)c1Cl`, the outcome was inactive.

On to `O=C(O)CCCOc1ccc(Cl)cc1Cl`, for which the result was inactive.

`CC[C@H](C)[C@H]1O[C@]2(C=C[C@@H]1C)C[C@@H]1C[C@@H](C/C=C(\C)[C@@H](O[C@H]3C[C@H](OC)[C@@H](O[C@H]4C[C@H](OC)[C@@H](O)[C@H](C)O4)[C@H](C)O3)[C@@H](C)/C=C/C=C3\CO[C@@H]4[C@H](O)C(C)=C[C@@H](C(=O)O1)[C@]34O)O2` (tested in a mixture with another compound): the outcome was inactive.

As for `CCC(C)Nc1c([N+](=O)[O-])cc(C(C)(C)C)cc1[N+](=O)[O-]` (configuration not stated), the compound was classed as inactive.

`O=S1OCC2C(CO1)C1(Cl)C(Cl)=C(Cl)C2(Cl)C1(Cl)Cl` (configuration not stated): the compound was classed as inactive.

In the case of `Oc1cc(Cl)ccc1Oc1ccc(Cl)cc1Cl`, the AC50 is 1.2 µM (active).

Turning to `C[C@H]1[C@H](c2ccc(Cl)cc2)SC(=O)N1C(=O)NC1CCCCC1`, the AC50 was 28.7 µM (active).

For the compound `CCCN(CCOc1c(Cl)cc(Cl)cc1Cl)C(=O)n1ccnc1`, the result was inactive.

A short description of a further test: CCTE_Shafer_MEA_acute_burst_percentage_mean: CCTE's Neural Acute Assay for Percentage of Spikes in a Burst, Shafer Lab (AID 2284017).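 As to AC50: curve fitted for loss of signal so potency reflects decreased burst percentage.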 The gist of the method: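 Compounds were tested at 0.03-40 uM on primary rat cortical neuron networks grown over microelectrodes, with at least three wells per compound. Spontaneous firing was recorded for 40 min before and 40 min after dosing, and the change in burst percentage was computed per well.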
Consider `CCCN(CCC)c1c([N+](=O)[O-])cc(C(F)(F)F)cc1[N+](=O)[O-]`, for which the AC50 is 5.5 µM (active).

With `CCC(C)(C)C(=O)OC1=C(c2ccc(Cl)cc2Cl)C(=O)OC12CCCCC2`, the AC50 is 3.59 µM (active) and the call was inactive.

As for `Oc1ccc(Cl)cc1Cc1ccccc1`, the AC50 is 2.55 µM (active).

With `O=[N+]([O-])/N=C1\NCCN1Cc1ccc(Cl)nc1`, the outcome was inactive.

With `N#Cc1c(Cl)c(Cl)c(Cl)c(C#N)c1Cl`, the AC50 was 6.9 µM (active).

For the compound `O=C(O)CCCOc1ccc(Cl)cc1Cl`, the result was inactive.

As to `CC[C@H](C)[C@H]1O[C@]2(C=C[C@@H]1C)C[C@@H]1C[C@@H](C/C=C(\C)[C@@H](O[C@H]3C[C@H](OC)[C@@H](O[C@H]4C[C@H](OC)[C@@H](O)[C@H](C)O4)[C@H](C)O3)[C@@H](C)/C=C/C=C3\CO[C@@H]4[C@H](O)C(C)=C[C@@H](C(=O)O1)[C@]34O)O2` (tested in a mixture with another compound), the AC50 was 0.0165 µM (active).

On to `CCC(C)Nc1c([N+](=O)[O-])cc(C(C)(C)C)cc1[N+](=O)[O-]` (configuration not stated), for which the outcome was inactive.

With `O=S1OCC2C(CO1)C1(Cl)C(Cl)=C(Cl)C2(Cl)C1(Cl)Cl` (configuration not stated), the AC50 was 25.5 µM (active) and the compound was called inactive.

In the case of `Oc1cc(Cl)ccc1Oc1ccc(Cl)cc1Cl`, the AC50 is 12.7 µM (active).

For `C[C@H]1[C@H](c2ccc(Cl)cc2)SC(=O)N1C(=O)NC1CCCCC1`, the AC50 is 19.8 µM (active).

As to `CCCN(CCOc1c(Cl)cc(Cl)cc1Cl)C(=O)n1ccnc1`, the AC50 was 34.6 µM (active).

A further test can be described thus: CCTE_Shafer_MEA_acute_burst_percentage_std: CCTE's Neural Acute Assay for Standard Deviation of Burst Percentage, Shafer Lab (AID 2284018).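 Also: fitted in the negative direction so actives lower burst percentage SD.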 The gist of the method: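 Primary rat cortical neurons on 16-electrode MEA wells were recorded 40 min at baseline (DIV 13 or 15), then 40 min after compound (0.03-40 uM), at 37 C. Well value is SD across electrodes of spikes-in-bursts/total spikes; endpoint is percent change, DMSO-referenced.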
In the case of `CCCN(CCC)c1c([N+](=O)[O-])cc(C(F)(F)F)cc1[N+](=O)[O-]`, the AC50 is 20 µM (active).

For `CCC(C)(C)C(=O)OC1=C(c2ccc(Cl)cc2Cl)C(=O)OC12CCCCC2`, the result was inactive.

Regarding `Oc1ccc(Cl)cc1Cc1ccccc1`, the AC50 was 8.33 µM (active).

On to `O=[N+]([O-])/N=C1\NCCN1Cc1ccc(Cl)nc1`, for which the compound was called inactive.

For the compound `N#Cc1c(Cl)c(Cl)c(Cl)c(C#N)c1Cl`, the compound was classed as inactive.

Take `O=C(O)CCCOc1ccc(Cl)cc1Cl`: the compound was classed as inactive.

Take `CC[C@H](C)[C@H]1O[C@]2(C=C[C@@H]1C)C[C@@H]1C[C@@H](C/C=C(\C)[C@@H](O[C@H]3C[C@H](OC)[C@@H](O[C@H]4C[C@H](OC)[C@@H](O)[C@H](C)O4)[C@H](C)O3)[C@@H](C)/C=C/C=C3\CO[C@@H]4[C@H](O)C(C)=C[C@@H](C(=O)O1)[C@]34O)O2` (tested in a mixture with another compound): the AC50 was 0.0752 µM (active).

Regarding `CCC(C)Nc1c([N+](=O)[O-])cc(C(C)(C)C)cc1[N+](=O)[O-]` (configuration not stated), the concentration at half-maximal activity (AC50) is 0.935 µM (active).

For the compound `O=S1OCC2C(CO1)C1(Cl)C(Cl)=C(Cl)C2(Cl)C1(Cl)Cl` (configuration not stated), the half-maximal activity concentration (AC50) was 0.102 µM (active) and the compound was called inactive.

Regarding `Oc1cc(Cl)ccc1Oc1ccc(Cl)cc1Cl`, the result was inactive.

For the compound `C[C@H]1[C@H](c2ccc(Cl)cc2)SC(=O)N1C(=O)NC1CCCCC1`, the AC50 was 28.4 µM (active).

`CCCN(CCOc1c(Cl)cc(Cl)cc1Cl)C(=O)n1ccnc1`: the compound was called inactive.

The nature of the next test: CCTE_Shafer_MEA_acute_per_network_burst_spike_number_mean: CCTE's Neural Acute Assay for Average Number of Spikes in a Network Burst, Shafer Lab (AID 2284019).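 As to AC50: curve fitted for loss of signal so actives reduce spikes per network burst.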 The procedure, abridged: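 Acute exposure of rat primary cortical networks (DIV 13/15) on MEAs; adaptive spike detection at 8x rms noise, 37 C. Percent change in spikes per network burst after 40 min with compound (0.03-40 uM), negative direction vs DMSO.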
On to `CCCN(CCC)c1c([N+](=O)[O-])cc(C(F)(F)F)cc1[N+](=O)[O-]`, for which the compound was classed as inactive.

Turning to `CCC(C)(C)C(=O)OC1=C(c2ccc(Cl)cc2Cl)C(=O)OC12CCCCC2`, the AC50 is 20 µM (active) and the compound was classed as inactive.

`Oc1ccc(Cl)cc1Cc1ccccc1`: the AC50 was 1.57 µM (active).

With `O=[N+]([O-])/N=C1\NCCN1Cc1ccc(Cl)nc1`, the compound was called inactive.

Turning to `N#Cc1c(Cl)c(Cl)c(Cl)c(C#N)c1Cl`, the result was inactive.

With `O=C(O)CCCOc1ccc(Cl)cc1Cl`, the result was inactive.

In the case of `CC[C@H](C)[C@H]1O[C@]2(C=C[C@@H]1C)C[C@@H]1C[C@@H](C/C=C(\C)[C@@H](O[C@H]3C[C@H](OC)[C@@H](O[C@H]4C[C@H](OC)[C@@H](O)[C@H](C)O4)[C@H](C)O3)[C@@H](C)/C=C/C=C3\CO[C@@H]4[C@H](O)C(C)=C[C@@H](C(=O)O1)[C@]34O)O2` (tested in a mixture with another compound), the AC50 was 0.0134 µM (active).

`CCC(C)Nc1c([N+](=O)[O-])cc(C(C)(C)C)cc1[N+](=O)[O-]` (configuration not stated): the result was inactive.

As for `O=S1OCC2C(CO1)C1(Cl)C(Cl)=C(Cl)C2(Cl)C1(Cl)Cl` (configuration not stated), the AC50 was 230 nM (active) and 56 nM (active).

Turning to `Oc1cc(Cl)ccc1Oc1ccc(Cl)cc1Cl`, the compound was called inactive.

Turning to `C[C@H]1[C@H](c2ccc(Cl)cc2)SC(=O)N1C(=O)NC1CCCCC1`, the AC50 is 9.24 µM (active).

Regarding `CCCN(CCOc1c(Cl)cc(Cl)cc1Cl)C(=O)n1ccnc1`, the AC50 is 33.6 µM (active).
